Results: PubChem BioAssay (NCI)
About 83,000 compounds went through this panel and 20% of them were active in at least one assay; those are over-represented in the sample as a whole.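 A percent growth of 40 corresponds to 60% growth inhibition; 0 means no net growth; -100 means all cells died. Active threshold: below 10.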 Values without a mark were called inactive. Activity calls are given as the source filed them.

Key:
Assay in all cases: NCI-60 one-dose screen, 48 h (100 = growth as untreated, 0 = no growth, -100 = all killed)
Conditions in all cases: 10 µM
[1] = test system: HCT-15 colon
[2] = test system: HT29 colon
[3] = test system: SNB-75 CNS
[4] = test system: SNB-19 CNS
[5] = test system: U251 CNS
[6] = test system: PC-3 prostate
[7] = test system: SK-MEL-5 melanoma
[8] = test system: UACC-62 melanoma
[9] = test system: LOX IMVI melanoma
[10] = test system: SK-MEL-28 melanoma

With `COc1cc(/C=C/C(=O)c2ccc(S(=O)(=O)NCCNc3nc(Nc4ccc(F)cc4)nc(N(C)C)n3)cc2)cc(OC)c1OC` the growth [1] was -65.9% (active), the growth [2] was -56.7% (active) and the growth [3] was 88.2%. The growth [4] was 15.6%, the growth [5] was -81.2% (active) and the growth [6] was 9.45% (active). The growth [7] was 32.4%, the growth [8] was 34.2% and the growth [9] was -100% (active). It also gave a growth [10] of 18%.
Work on `O=C(Nc1cccc([N+](=O)[O-])c1)Nc1cccc([N+](=O)[O-])c1` yielded a growth [1] of 62.7%, a growth [2] of 87.3% and a growth [3] of 90.5%. For the same compound, the growth [4] was 81.7%, the growth [5] was 88.7% and the growth [6] was 52%. It also gave a growth [7] of 69.6%, a growth [8] of 68.5% and a growth [9] of 87.7%. For the same compound, the growth [10] was 88.7%.
For `O=C(CS(=O)(=O)c1oc(-c2ccc(Cl)cc2)nc1S(=O)(=O)c1ccccc1)N1CCCC1`, the growth [1] was -89.3% (active), the growth [2] was -40.6% (active) and the growth [3] was 55.7%. For the same compound, the growth [4] was 80.9%, the growth [5] was 37.5% and the growth [6] was 78.8%. The growth [7] was 84.2%, the growth [8] was 47.5% and the growth [9] was -100% (active). For the same compound, the growth [10] was -100% (active).
In the case of `COc1ccc(-c2cc(C(=O)N=Nc3c(O)[nH]c4ccccc34)c3ccccc3n2)cc1`, the growth [1] is reported as -83.1% (active), the growth [2] is reported as -15.1% (active) and the growth [3] is reported as 53.7%. For the same compound, the growth [4] was -38.8% (active), the growth [5] was -67.6% (active) and the growth [6] was 2.92% (active). For the same compound, the growth [7] was 47.3%, the growth [8] was 39.5% and the growth [9] was -73.6% (active). The growth [10] was -41% (active).
Work on `O=C(O)CCCCCCCCCCN1C(=O)/C(=C/c2cnc(-c3ccc(Cl)cc3)s2)SC1=S` yielded a growth [1] of 26.3%, a growth [2] of 96.3% and a growth [3] of 73.3%. For the same compound, the growth [4] was 27.1%, the growth [5] was -13% (active) and the growth [6] was 25.4%. For the same compound, the growth [7] was 27.4%, the growth [8] was 0.545% (active) and the growth [9] was 5.11% (active). For the same compound, the growth [10] was 40%.
With `CNCc1cccc2c1OCCCCCC[C@@](C)(O)CC1(CC1)S(=O)(=O)c1ccc(cc1)-c1cnc(N)c(n1)C(=O)N2` the growth [1] was -96.6% (active), the growth [2] was -87% (active) and the growth [3] was -93.8% (active). The growth [4] was -97.4% (active), the growth [5] was -83.8% (active) and the growth [6] was -59% (active). The growth [7] was -100% (active), the growth [8] was -90.8% (active) and the growth [9] was -100% (active). For the same compound, the growth [10] was -93.6% (active).
With `COc1cc2c3c(n(CCCNC(C)C)c(=O)c2cc1OC)-c1nc2c(cc1C3=O)OCO2` the growth [1] was -87.9% (active), the growth [2] was -65.4% (active) and the growth [3] was 78.6%. The growth [4] was 33.2%, the growth [5] was -76.3% (active) and the growth [6] was -66.1% (active). The growth [7] was 54.4%, the growth [8] was 22% and the growth [9] was -97.3% (active). For the same compound, the growth [10] was 49.2%.
`COc1ccc(/C=C/C(=O)c2ccc(S(=O)(=O)NCCNc3nc(Nc4ccc(F)cc4)nc(N(C)C)n3)cc2)cc1` was tested, and the growth [1] was 1.91% (active), the growth [2] was -46.4% (active) and the growth [3] was 52.6%. For the same compound, the growth [4] was 36.1%, the growth [5] was 20.8% and the growth [6] was 15.7%. The growth [7] was 21.2%, the growth [8] was 29.6% and the growth [9] was -55.4% (active). For the same compound, the growth [10] was 31.6%.
With `CC(=O)Nc1nc(-c2ccc(N3CCN(C)CC3)c(NS(=O)(=O)c3ccc(C(F)(F)F)cc3)c2)cs1` the growth [1] was -67.7% (active), the growth [2] was -18.7% (active) and the growth [3] was 1.07% (active). The growth [4] was 45.6%, the growth [5] was 23.1% and the growth [6] was 30.3%. The growth [7] was 7.11% (active), the growth [8] was 6.26% (active) and the growth [9] was -85.4% (active). For the same compound, the growth [10] was 5.39% (active).
For `O=C(CNc1nc(-c2ccccc2)cs1)Nc1ccc([N+](=O)[O-])cc1Cl`, the growth [1] was 1.43% (active), the growth [2] was 34.8% and the growth [3] was 82.3%. For the same compound, the growth [4] was 43.8%, the growth [5] was 15.8% and the growth [6] was 38.2%. The growth [7] was 8.63% (active), the growth [8] was 20.5% and the growth [9] was -11.1% (active). For the same compound, the growth [10] was 62.1%.
In the case of `CN1CCN(c2ccc(Nc3nc(NCCCNC(=O)c4ccccc4)c4sccc4n3)cc2)CC1`, the growth [1] is reported as 12.3%, the growth [2] is reported as 14.6% and the growth [3] is reported as 110%. It also gave a growth [4] of 95.5%, a growth [5] of 22.8% and a growth [6] of 56.8%. For the same compound, the growth [7] was 64.9%, the growth [8] was 84.6% and the growth [9] was 16%. For the same compound, the growth [10] was 73.3%.
`Cc1ccc(C(=O)NNC(=O)CSc2nc3ccccc3c(=O)[nH]2)cc1` showed a growth [1] of 103%, a growth [2] of 111% and a growth [3] of 83.1%. It also gave a growth [4] of 92.8%, a growth [5] of 104% and a growth [6] of 90.4%. The growth [7] was 98.7%, the growth [8] was 89.4% and the growth [9] was 96.3%. For the same compound, the growth [10] was 104%.
`COc1ccc(/C=N/N=C(\C)c2ccc3c(c2)Nc2ccccc2S3)cc1O` was tested, and the growth [1] was 29.8%, the growth [2] was 85.3% and the growth [3] was 66%. It also gave a growth [4] of 63.7%, a growth [5] of 64.5% and a growth [6] of 45.4%. The growth [7] was -23.5% (active), the growth [8] was 58.9% and the growth [9] was 21%. It also gave a growth [10] of 60.9%.
